Experimental data taken from PubChem BioAssay AID687022 (Broad Institute, 2013).
The whole screen tested about 1,000 compounds, of which about 360 (36%) were called active. Not all results are given here. A number with no mark means an inactive call.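 Rule for the calls: active = Fitted curve of melting temperature shift crosses the 1.0 threshold at or below the sample's highest valid tested concentration; inconclusive = Flat fit with activity 30 to 70, or invalid fit; inactive = Opposite direction, flat within 30, or no crossing.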

molecular target: Fibroblast growth factor 22 (Homo sapiens) (UniProt Q9HCT0); test: binders of human FGF22 protein, dose response, FGF22 synaptogenesis inhibitor project, biophysical, thermal shift, cherry-pick (AID 687022); conditions: recombinant FGF22 thermal shift, SYPRO orange melting; series mostly up to 38 µM; Tm shift activity: at the top concentration; note: reference of the scale not given here
Sequence (Q9HCT0 whole entry, looked up): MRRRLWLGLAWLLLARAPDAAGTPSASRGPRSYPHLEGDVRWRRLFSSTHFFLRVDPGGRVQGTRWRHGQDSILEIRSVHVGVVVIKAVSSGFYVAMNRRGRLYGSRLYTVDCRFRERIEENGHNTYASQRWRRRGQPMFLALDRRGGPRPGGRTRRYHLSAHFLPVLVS

SMILES	Tm shift activity
Cc1[nH]c(=O)[nH]c(=O)c1S(=O)(=O)Nc1cccc([N+](=O)[O-])c1C	0.356%
CCCNC(=O)N1CC(=O)N2[C@H](C1)[C@@H](c1ccc(-c3cccc(C)c3)cc1)[C@@H]2CO	-0.204%
O=c1cc[nH]c2ccc(Cl)cc12	-0.177%
CC(=O)c1cccc(NC(=O)C2CCCN2S(=O)(=O)c2cccs2)c1 (stereo not drawn)	0.238%
COc1ccc(CCC(C)NC(=O)Cc2ccc(OC)c(OC)c2)c(OC)c1 (stereo not drawn)	-0.077%
CCCN(C)C[C@H]1Oc2cc(-c3ccncc3)ccc2S(=O)(=O)N([C@H](C)CO)C[C@H]1C	-0.032%
O=C1C2C(C(=O)N1CCc1ccccc1)C1C=CC2C12CC2 (stereo not drawn)	-0.247%
CCOC(=O)C1CCC(CNCc2ccccc2C)CC1 (stereo not drawn)	0.003%
N#CCSc1n[nH]c2nc3c(c(=O)n12)C1(CCCCC1)Cc1ccccc1-3	0.19%
COc1cc(C(=O)NC(=S)Nc2ccccc2[N+](=O)[O-])cc(OC)c1OC	-0.198% [at 19.5 µM]
C/C(=N\NC(=O)CNC(=O)c1ccncc1)c1ccc(C)cc1	-0.146%
CN(CC(=O)Nc1ccccc1Cl)C(=O)COC(=O)c1nc(Cl)ccc1Cl	-0.071%
CCn1c(O)c(C=NCc2ccccc2)sc1=S	0%
C[C@@H]1CN([C@H](C)CO)C(=O)Cc2cc(NS(C)(=O)=O)ccc2O[C@@H]1CN(C)Cc1ccc(C(=O)O)cc1	0.177% [at 42 µM]
CC(C)CC#Cc1cnc2c(c1)C(=O)N([C@@H](C)CO)C[C@H](C)[C@@H](CN(C)Cc1ccccn1)O2	0.044%
O=C(CCc1ccc(S(=O)(=O)N2CCOCC2)cc1)Nc1ccccc1F	-0.061%
C/C=C/c1ccc([C@@H]2[C@H](C#N)N(C(=O)CN3CCOCC3)[C@H]2CO)cc1	-0.102% [at 42 µM]
COc1cc(CCC(=O)OCC(=O)Nc2ccc(C)cc2Br)cc(OC)c1OC	-0.237%
CN1CCN(C(=O)C[C@@H]2CC[C@H]3[C@@H](COC[C@H](O)CN3CC3CCCCC3)O2)CC1	0.165%
C[C@H]1CN([C@@H](C)CO)S(=O)(=O)c2ccc(/C=C/c3ccccc3)cc2O[C@@H]1CN(C)Cc1ccc(C(=O)O)cc1	-0.154% [at 42 µM]
CCCC#Cc1ccc2c(c1)O[C@H](CN(C)C(C)=O)[C@@H](C)CN([C@@H](C)CO)S2(=O)=O	-3.12%
C[C@H]1CN([C@@H](C)CO)S(=O)(=O)c2ccc(C#Cc3ccncc3)cc2O[C@H]1CN(C)C(=O)Nc1ccc2c(c1)OCO2	0.854%

SMILES	Tm shift activity
COc1cc(C2C(C#N)=C(N)Oc3n[nH]c(-c4cccnc4)c32)cc(Br)c1O (stereo not drawn)	-0.165%
C[C@@H]1CN([C@@H](C)CO)C(=O)CCCn2nncc2CO[C@H]1CN(C)Cc1ccccc1C(=O)O	-0.141% [at 42 µM]
CCN1C(=O)c2cccc3c(S(=O)(=O)Nc4ccc(O)c(C(=O)O)c4)ccc1c23	0.895% [at 5 µM]
O=C(COc1ccc(S(=O)(=O)Nc2ccccc2)cc1)NCc1ccncc1	0.021%
CN(C)CCN1C(=O)C2C3C=CC(C3)C2C1=O (stereo not drawn)	0.54%
COCC(=O)N(C)C[C@H]1Oc2cc(C#Cc3ccccc3)ccc2S(=O)(=O)N([C@H](C)CO)C[C@H]1C	0.274% [at 42 µM]
O=C(NCC[C@@H]1CC[C@@H](NC(=O)C2CCOCC2)[C@H](CO)O1)Nc1ccc(Cl)cc1	0.778% [at 42 µM]
CC(C)NC(=O)Nc1ccc2c(c1)C(=O)N([C@H](C)CO)C[C@H](C)[C@H](CN(C)C(=O)Nc1cccc3ccccc13)O2	-0.245% [at 42 µM]
O=C(O)C1CSC2(CCN(Cc3ccccc3)CC2)N1 (stereo not drawn)	-0.082%
Fc1ccccc1Nc1n[nH]c(=S)s1	-3.98%
O=C(N/N=C/c1cccc(O)c1)c1cc(-c2ccc3c(c2)OCO3)n[nH]1	0.613%
COc1cc(/C=N/NC(=O)c2ccncc2)ccc1OCC(=O)Nc1cccc([N+](=O)[O-])c1	-0.027%
CC(=O)N(C)C[C@@H]1Oc2ncc(C#CC(C)(C)O)cc2C(=O)N([C@@H](C)CO)C[C@H]1C	-0.011%
Cc1nc2cc(C(=O)NCc3ccc4c(c3)OCO4)ccc2n1-c1ccc(Br)cc1	0.351%
O=[N+]([O-])c1ccc2oc(/C=C/c3ccc(O)cc3)nc2c1	-0.179%
C[C@@H]1CN([C@@H](C)CO)C(=O)c2cc(NS(C)(=O)=O)ccc2O[C@@H]1CN(C)Cc1ccc2c(c1)OCO2	-0.083%
C[C@H](CO)N1C[C@H](C)[C@H](CN(C)C(=O)CC2CC2)Oc2ncc(C#CC3(O)CCCC3)cc2C1=O	-0.167%
O=C(NC[C@@H]1[C@H](c2ccccc2)[C@H](CO)N1C(=O)Cc1cccnc1)C1CC1	-0.166% [at 42 µM]
CCc1cccc(NS(=O)(=O)c2ccc3c(c2)NC(=O)CC(=O)N3)c1	0.132%
CCC(=O)N1CC2(C1)[C@H](c1ccc(-c3cccc(C)c3)cc1)[C@@H](CO)N2S(C)(=O)=O	-0.418%
O=C(C1CCOCC1)N1C[C@@H]2[C@H](c3ccccc31)[C@@H](CO)N2Cc1ccccc1	-0.009% [at 42 µM]
CC(OC(=O)c1ccccc1)C(=O)NCCC1=CCCCC1 (stereo not drawn)	-0.183%

SMILES	Tm shift activity
O=C(COc1cccc(Cl)c1)NCC(c1cccs1)N1CCOCC1 (stereo not drawn)	-0.157%
Cc1cccc(NC(=O)COc2coc(CN3CCc4ccccc4C3)cc2=O)c1	0.031%
c1ccc(NCc2ccccn2)cc1	0.047%
CN1CCN(C(=O)C[C@H]2C=C[C@@H](NC(=O)c3ccc4c(c3)OCO4)[C@H](CO)O2)CC1	0.43% [at 42 µM]
CN(C)S(=O)(=O)n1cnc([C@@H]2[C@@H]3C(=O)OC[C@@H]3C[C@]23N=CN(Cc2ccccc2)C3=O)c1	-0.031%
COc1cc([N+](=O)[O-])ccc1NC(=O)CN1CCCC1	0.026%
CCc1ccc(NC(=O)c2ccc(-n3cncn3)c([N+](=O)[O-])c2)cc1	0.367%
Cc1nc2ccc(NC(=O)c3cc([N+](=O)[O-])cc([N+](=O)[O-])c3Cl)cc2s1	0.47%
O=C(Nc1cccc2ccccc12)c1cccc([N+](=O)[O-])c1	0.033%
O=[N+]([O-])c1ccc2nc(-c3ccc(Cl)cc3)[nH]c2c1	0.366%
CN=C1NN=C(c2cc(C)n(-c3c(C)n(C)n(-c4ccccc4)c3=O)c2C)CS1	-0.139%
Cc1ccc(-c2c[n+](CC(=O)Nc3ccc(C)cc3C)c3n2CCC3)cc1	-0.152%
Cn1cccc1/C=N/NC(=O)Cc1cccc2ccccc12	-0.271%
COC(=O)Cc1n[nH]c(=O)c2ccccc12	-0.034%
O=C(NCCc1c[nH]c2ccccc12)C(=O)NCC1CCCO1 (stereo not drawn)	-0.006%
N#CCC(=O)Nc1ccc(C(=O)NCCc2c[nH]c3ccccc23)cc1	-0.09% [at 10 µM]
COc1cccc(S(=O)(=O)Nc2ccc3c(c2)[C@@H]2C[C@H](CC(=O)NC4CCCCC4)O[C@@H](CO)[C@@H]2O3)c1	-0.228%
C=CCC1c2cccc(C(=O)O)c2C(=O)N1c1cccc(OC)c1 (stereo not drawn)	0.004%
COCC(=O)Nc1ccc2c(c1)[C@H]1C[C@@H](CC(=O)NCc3ccccn3)O[C@H](CO)[C@H]1O2	-0.244%
CCOC(=O)c1c(C)oc2cc(Br)c(O)c(Br)c12	0.458%
C[C@H]1CN([C@@H](C)CO)C(=O)c2cc(NS(=O)(=O)c3ccc(Cl)cc3)ccc2O[C@@H]1CN(C)C(=O)Nc1ccc2c(c1)OCO2	0.029% [at 42 µM]
CCC(=O)N1[C@H](CO)[C@@H](c2ccccc2)[C@H]1CN(C)C(=O)CN1CCOCC1	-0.119%

SMILES	Tm shift activity
O=C(c1cccc(F)c1)N1C[C@H]2[C@@H](c3ccccc31)[C@@H](CO)N2C(=O)c1ccccn1	-0.197% [at 42 µM]
CCOc1ccc(NC(=O)c2cccc(-n3cccc3)c2)cc1S(=O)(=O)N1CCOCC1	0.046%
CC(C)NC(=O)N1[C@H](CO)[C@H](c2ccccc2-c2ccc(F)cc2)[C@@H]1C#N	0.245%
O=C(O)C1CCN(S(=O)(=O)Cc2ccccc2)CC1	0.131%
COc1ccc(NC(=O)CN(c2ccc(C(C)C)cc2)S(=O)(=O)c2c(C)noc2C)cc1OC	-0.176%
CO[C@@H]1CN(C)C(=O)c2cc(NC(=O)C3CCCC3)ccc2OC[C@H](C)N(CCC(F)(F)F)C[C@H]1C	-0.068%
NS(=O)(=O)c1ccc2c(c1)C(=NO)c1cc(S(N)(=O)=O)ccc1-2	0.643%
Oc1c(CN2CCOCC2)cc(CN2CCOCC2)c(O)c1O	0.514%
O=C(Nc1ccccc1Cl)N1[C@H](CO)[C@@H]2c3ccccc3NC[C@@H]21	-0.115%
COc1ccc(NS(=O)(=O)c2cc(N=Nc3c(O)[nH]c(=O)[nH]c3=O)ccc2Cl)cc1	-0.202%
COc1ccccc1C(=O)N1C[C@H]2[C@@H](c3ccccc31)[C@H](CO)N2C(=O)C1CCCCC1	-0.165%
N#C[C@@H]1[C@@H](c2ccc(C3=CCCCC3)cc2)[C@H](CO)N1S(=O)(=O)c1ccccc1	0.72%
Cc1cccc(C(=O)NNC(=O)c2ccc(NS(=O)(=O)c3cccs3)cc2)c1C	-0.21%
COc1ccccc1N(C)S(=O)(=O)c1ccc(C(=O)Nc2ccc(C(N)=O)cc2)cc1	0.212%
COc1ccccc1NC(=O)c1ccc(NC(=O)COC(=O)c2ccc(O)cc2)cc1	0.436%
CCC(C)N(C(=O)COc1ccc(-c2nnco2)cc1)C1CCS(=O)(=O)C1 (stereo not drawn)	-0.201%
O=C(Nc1cccc(S(=O)(=O)N2CCCCC2)c1)C1=NN(c2ccccc2)C(=O)CC1	0.048%
COc1cccc(NC(=O)N[C@@H]2CC[C@@H](CC(=O)Nc3ccccc3)O[C@H]2CO)c1	0.248%
CN(C)CC(=O)Nc1ccc2c(c1)[C@H]1C[C@@H](CC(=O)NCC3CC3)O[C@H](CO)[C@H]1O2	-0.011%
COC(=O)[C@]1(C)N[C@H](c2ccc(-c3ccccc3)cc2)[C@@H]2C(=O)N(C)C(=O)[C@@H]21	-0.021%
Cc1ccc(S(=O)(=O)Nc2ccc3c(c2)CC(=O)N([C@H](C)CO)C[C@@H](C)[C@H](CN(C)C(=O)Nc2ccccc2)O3)cc1	-0.162%
COc1ccc(C(=O)Nc2ccccc2N2CCOCC2)cc1S(=O)(=O)N1CCOCC1	-0.009%
